Source: PubChem BioAssay (EPA / NIEHS)
The source made the active and inactive calls. How the source made its calls: active means hit-call score of the fitted dose curve at least 0.9, where 1 is the maximum; inactive means score below 0.9.

Target: Bile acid receptor (Homo sapiens) (UniProt Q96RI1)
Assay: ATG_IR1_CIS: Attagene CIS-FACTORIAL HepG2 Assay for human Nuclear Receptor Subfamily 1 Group H Member 4 (NR1H4), IR1 submotif (AID 2282946)
Settings: IR1 reporter transcription, actives raise or lower the signal
Outline: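 Transient MRTU transfection, HepG2; 24 h dosing; RNA → RT-PCR → 6-FAM primer extension → HpaI digest → capillary electrophoresis fluorescence. Gain/loss of signal fitted relative to DMSO.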

Sequence of Bile acid receptor (Homo sapiens) (Q96RI1 whole entry, looked up): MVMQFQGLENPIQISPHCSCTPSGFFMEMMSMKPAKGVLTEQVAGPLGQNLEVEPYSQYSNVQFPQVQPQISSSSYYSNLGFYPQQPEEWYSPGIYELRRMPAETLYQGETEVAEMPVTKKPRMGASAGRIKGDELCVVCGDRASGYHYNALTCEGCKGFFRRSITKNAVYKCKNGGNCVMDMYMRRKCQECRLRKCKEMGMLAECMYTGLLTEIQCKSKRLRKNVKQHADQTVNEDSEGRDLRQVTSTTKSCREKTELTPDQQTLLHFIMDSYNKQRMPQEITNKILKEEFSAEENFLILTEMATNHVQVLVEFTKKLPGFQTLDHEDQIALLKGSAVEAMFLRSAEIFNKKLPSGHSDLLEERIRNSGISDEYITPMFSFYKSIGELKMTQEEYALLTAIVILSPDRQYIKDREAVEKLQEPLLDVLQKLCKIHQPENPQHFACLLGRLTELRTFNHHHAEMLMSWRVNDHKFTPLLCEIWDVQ

outcome, inactive:
NC(=O)c1ccccc1O
C=CCOc1c(Br)cc(Br)cc1Br
CCc1c(C(=O)O)c(=O)cnn1-c1ccc(Cl)cc1
CCCCCCCCCCCCCCCC(=O)OCC
C=CC(=O)OCCOC1C2CCC1C1CC=CC12 (stereo not given)
C=COCCCC
O=C1CCCCCCCCCCCCCCCO1
CCCCCCCC[N+](C)(CCCCCCCC)CCCCCCCC
CC(=O)[C@@]1(O)CC[C@H]2[C@@H]3C[C@H](C)C4=CC(=O)C=C[C@]4(C)[C@@]3(F)[C@@H](O)C[C@@]21C
O=Nc1ccc(O)cc1
Cc1ccc(C2OC[C@@H]3OC(c4ccc(C)cc4)O[C@H]([C@H](O)CO)[C@@H]3O2)cc1 (stereo not given in full)
C1=CCCC1
NNC(=O)c1cccc(C(=O)NN)c1
CCCC(C)CCC(C)=O (stereo not given)
CCN(CCC#N)c1ccc(N=Nc2c(Cl)cc([N+](=O)[O-])cc2Cl)cc1
COC(F)(F)C(F)(C(F)(F)F)C(F)(F)F
CCc1nccnc1C
O=[N+]([O-])c1ccc(CO)cc1
C=C(C)CCO
O=S(=O)(O)c1cc(S(=O)(=O)O)c2ccc3c(S(=O)(=O)O)cc(S(=O)(=O)O)c4ccc1c2c43
CC(C)=CCC/C(C)=C\C#N
Nc1nc2ccccc2[nH]1
CC=C1CC2C=CC1C2 (stereo not given)
CC(C)c1ccc2c(C(C)C)cc(C(C)C)c(S(=O)(=O)O)c2c1
O=P(O)(O)Oc1ccccc1
FC(F)=C(F)OC(F)(F)C(F)(F)C(F)(F)F
NC(=O)NNC(N)=O
CC(=O)CC(N)=O
CC(=O)OC(C)C
CC=CC(F)(F)C(F)(F)C(F)(F)F
CCOC(=O)NNc1nncc2ccccc12
CCCCCCCCCCCCCCCC[N+](C)(C)CC
C[Si](C)(C)O[Si](O)(O)O
O=[N+]([O-])C1(Br)COCOC1
COC(=O)/C=C/C(C)=C\C=C\C(C)=C\C=C\C=C(C)\C=C\C=C(C)\C=C\C(=O)O
c1ccc(CCCc2ccncc2)cc1

AC50, active:
C=CC(=O)OCC(Br)CBr (stereo not given) 65.3 µM
CCOC(=O)c1ccccc1C(=C1C=C(Br)C(=O)C(Br)=C1)c1cc(Br)c(O)c(Br)c1 62.5 µM
C#CC1(O)CC[C@H]2[C@@H]3CCC4=CCCC[C@@H]4[C@H]3CC[C@@]21C (stereo not given in full) 0.849 µM
Oc1ccc(Cl)cc1Cc1cc(Cl)ccc1O 11.1 µM

Test system: not listed separately
Assay: ATG_GRE_CIS: Attagene CIS-FACTORIAL HepG2 Assay for human Glucocorticoid Response Elements (GRE) (AID 2282947)
Settings: HepG2 GRE cis-reporter, Attagene multiplex mRNA; actives raise or lower the signal
Outline: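 HepG2 cells transiently transfected with multiple cis-promoter reporter units measure endogenous TF activity; 24 h compound exposure. Reporter mRNA quantified by RT-PCR, FAM labelling, HpaI digestion and capillary electrophoresis; bidirectional fit vs DMSO baseline.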

outcome, inactive:
NC(=O)c1ccccc1O
C=CCOc1c(Br)cc(Br)cc1Br
CCc1c(C(=O)O)c(=O)cnn1-c1ccc(Cl)cc1
CCCCCCCCCCCCCCCC(=O)OCC
C=CC(=O)OCCOC1C2CCC1C1CC=CC12 (stereo not given)
C=COCCCC
O=C1CCCCCCCCCCCCCCCO1
CCCCCCCC[N+](C)(CCCCCCCC)CCCCCCCC
O=Nc1ccc(O)cc1
Cc1ccc(C2OC[C@@H]3OC(c4ccc(C)cc4)O[C@H]([C@H](O)CO)[C@@H]3O2)cc1 (stereo not given in full)
C1=CCCC1
C=CC(=O)OCC(Br)CBr (stereo not given)
NNC(=O)c1cccc(C(=O)NN)c1
CCCC(C)CCC(C)=O (stereo not given)
CCN(CCC#N)c1ccc(N=Nc2c(Cl)cc([N+](=O)[O-])cc2Cl)cc1
COC(F)(F)C(F)(C(F)(F)F)C(F)(F)F
CCc1nccnc1C
O=[N+]([O-])c1ccc(CO)cc1
C=C(C)CCO
O=S(=O)(O)c1cc(S(=O)(=O)O)c2ccc3c(S(=O)(=O)O)cc(S(=O)(=O)O)c4ccc1c2c43
CC(C)=CCC/C(C)=C\C#N
Nc1nc2ccccc2[nH]1
CC=C1CC2C=CC1C2 (stereo not given)
CC(C)c1ccc2c(C(C)C)cc(C(C)C)c(S(=O)(=O)O)c2c1
O=P(O)(O)Oc1ccccc1
FC(F)=C(F)OC(F)(F)C(F)(F)C(F)(F)F
NC(=O)NNC(N)=O
CC(=O)CC(N)=O
CC(=O)OC(C)C
CCOC(=O)c1ccccc1C(=C1C=C(Br)C(=O)C(Br)=C1)c1cc(Br)c(O)c(Br)c1
CC=CC(F)(F)C(F)(F)C(F)(F)F
C#CC1(O)CC[C@H]2[C@@H]3CCC4=CCCC[C@@H]4[C@H]3CC[C@@]21C (stereo not given in full)
CCOC(=O)NNc1nncc2ccccc12
CCCCCCCCCCCCCCCC[N+](C)(C)CC
C[Si](C)(C)O[Si](O)(O)O
Oc1ccc(Cl)cc1Cc1cc(Cl)ccc1O
O=[N+]([O-])C1(Br)COCOC1
COC(=O)/C=C/C(C)=C\C=C\C(C)=C\C=C\C=C(C)\C=C\C=C(C)\C=C\C(=O)O
c1ccc(CCCc2ccncc2)cc1

AC50, active:
CC(=O)[C@@]1(O)CC[C@H]2[C@@H]3C[C@H](C)C4=CC(=O)C=C[C@]4(C)[C@@]3(F)[C@@H](O)C[C@@]21C 0.0821 µM
